PubChem BioAssay

Tests used:
[1] = system: Human papillomavirus type 1a protein E7 (residues 44-93); experiment: HPV1a E7 fragment binders on microarrays, primary screen, biochemical, small-molecule microarray, residues 44-93, 635 nm fluorescence (AID 1108); conditions: small-molecule microarray binding, fluorescence 635 nm; higher = more signal;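 further: E7 fragment applied at 1 µg/mL in TBST for 1 h at 4 C; score combines spot fluorescence with its signal to noise ratio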
[2] = modulators of HCV replicon luciferase signal, primary screen, HCV replication inhibitor project, Huh7 cells, luciferase reporter (AID 1109); conditions: 48 h, higher = more signal;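 further: huh7 hepatoma cells harbouring a luciferase neomycin HCV replicon reporter; luciferase luminescence as measure of HCV replicon replication; test concentration not given here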
[3] = biological target: Left-right determination factor 2 (Homo sapiens) (UniProt O00292); experiment: LEFTY2 binders on small-molecule microarrays, primary screen, biochemical, small-molecule microarray, 635 nm fluorescence scan (AID 1110); conditions: LEFTY2 binding, higher = more signal
Chain of Left-right determination factor 2 (Homo sapiens) (O00292 whole entry, looked up): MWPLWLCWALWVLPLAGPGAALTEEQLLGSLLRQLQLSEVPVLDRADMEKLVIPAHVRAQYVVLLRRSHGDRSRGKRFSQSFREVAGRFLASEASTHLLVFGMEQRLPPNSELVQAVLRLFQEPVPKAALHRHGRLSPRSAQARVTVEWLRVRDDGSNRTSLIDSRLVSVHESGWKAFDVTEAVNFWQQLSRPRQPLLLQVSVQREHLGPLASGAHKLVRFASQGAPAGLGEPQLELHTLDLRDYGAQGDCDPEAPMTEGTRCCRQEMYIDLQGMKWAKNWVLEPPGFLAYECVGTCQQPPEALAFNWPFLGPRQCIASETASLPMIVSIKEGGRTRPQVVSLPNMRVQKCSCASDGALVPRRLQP

[4] = biological target: Calmodulin-1 (Homo sapiens) (UniProt P0DP23); experiment: CALM1 binders on microarrays, EGTA buffer, profiling panel, biochemical, small-molecule microarray, Cy5-labelled CALM1 (AID 1111); conditions: Cy5-CALM1 binding fluorescence, higher = more signal;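 further: labelled calmodulin applied in Tris saline Tween buffer holding calcium plus EGTA and DTT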
[5] = biological target: Calmodulin-1 (Homo sapiens) (UniProt P0DP23); experiment: calcium-bound CALM1 binders on microarrays, profiling panel, artefact control for SMM control-protein annotation, biochemical, small-molecule microarray, Cy5-labelled CALM1, plus calcium (AID 1112); conditions: Cy5-CALM1 binding fluorescence, higher = more signal;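 further: score merges spot fluorescence with signal to noise from triplicate slides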
[6] = small-molecule microarray binders of probe aWnt5a, primary screen, biochemical, biotinylated probe, 635/667 nm fluorescence (AID 1113); conditions: higher = more signal;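 further: score merges 667 nm fluorescence intensity with signal-to-noise per printed feature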
[7] = small-molecule microarray binders of probe aShh, primary screen, biochemical, biotinylated probe, 635/667 nm fluorescence (AID 1114); conditions: higher = more signal;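 further: probe is biotin-labelled aShh protein from a stem cell growth factor screen; measures binding of labelled protein to compounds printed on the slide; score merges feature fluorescence at 667 nm with signal-to-noise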
[8] = small-molecule microarray binders of probe aNog, primary screen, biochemical, biotinylated probe, 635/667 nm fluorescence (AID 1115); conditions: higher = more signal;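 further: probe is biotinylated aNog protein used at 0.15 µg/mL for 1 h at 4 C; z-score combines 667 nm fluorescence of each spot with its signal to noise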
[9] = biological target: Torsin-1A-interacting protein 1 (Homo sapiens) (UniProt Q5JTV8); experiment: LAP1 binders from COS7 cell lysate, primary screen, small-molecule microarray, 635/667 nm fluorescence (AID 1116); conditions: COS7-hLAP1 lysate binding, 635 nm fluorescence, higher = more signal
Chain of Torsin-1A-interacting protein 1 (Homo sapiens) (Q5JTV8 whole entry, looked up): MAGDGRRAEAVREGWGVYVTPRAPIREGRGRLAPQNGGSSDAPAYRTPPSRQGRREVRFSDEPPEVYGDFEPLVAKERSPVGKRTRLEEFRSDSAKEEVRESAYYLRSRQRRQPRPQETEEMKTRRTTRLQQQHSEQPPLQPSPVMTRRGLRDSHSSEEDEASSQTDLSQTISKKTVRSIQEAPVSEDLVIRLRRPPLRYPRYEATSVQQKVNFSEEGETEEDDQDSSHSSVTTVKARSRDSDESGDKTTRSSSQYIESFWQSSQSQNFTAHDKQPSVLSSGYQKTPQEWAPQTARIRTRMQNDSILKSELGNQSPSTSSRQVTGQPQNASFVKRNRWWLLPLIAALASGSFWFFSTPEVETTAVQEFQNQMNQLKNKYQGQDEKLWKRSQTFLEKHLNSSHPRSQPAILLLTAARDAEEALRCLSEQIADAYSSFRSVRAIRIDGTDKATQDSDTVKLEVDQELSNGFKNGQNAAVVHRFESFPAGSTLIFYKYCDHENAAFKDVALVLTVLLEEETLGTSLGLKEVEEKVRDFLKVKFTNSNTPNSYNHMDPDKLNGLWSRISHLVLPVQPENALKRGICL

[10] = biological target: Alpha-bungarotoxin (Bungarus multicinctus) (UniProt P60615); experiment: alpha-bungarotoxin binders on microarray, profiling panel, artefact control for SMM control protein annotation, biochemical, small-molecule microarray, Alexa647 label, 635/667 nm fluorescence (AID 1117); conditions: alpha-BTX-A647 binding fluorescence, higher = more signal
Chain of Alpha-bungarotoxin (Bungarus multicinctus) (P60615 whole entry, looked up): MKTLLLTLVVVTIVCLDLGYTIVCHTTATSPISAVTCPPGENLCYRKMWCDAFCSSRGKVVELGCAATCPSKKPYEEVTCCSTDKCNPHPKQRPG

Compound | composite z-score [1] | z-score [2] | composite z-score [3] | composite z-score [4] | composite z-score [5] | composite z-score [6] | composite z-score [7] | composite z-score [8] | composite z-score [9] | composite z-score [10]
COCCCN1C(=O)[C@@]2(c3ccc([N+](=O)[O-])cc3)CC(=O)N(C3CCCCC3)[C@@H]2c2ccc(CO)cc21 | 0.215 | -1.4 | 0.289 | -0.463 | -1.17 | -0.096 | -0.223 | 0.439 | 0.0951 | 0.467
COCC(=C=CC[C@H](O)c1ccccc1OCCO)C[C@H](O)c1cc(Cl)cc(Cl)c1O | 1.31 | -4.43 | 0.223 | 0.068 | -0.596 | 0.0357 | 0.207 | 0.464 | 0.743 | 1.08
[N-]=[N+]=NCc1ccccc1C[C@]1(C(=O)O)N=C(c2ccc(OCCCO)cc2)O[C@H]1c1ccccc1N=[N+]=[N-] | 1.18 | -1.11 | 0.11 | 1.23 | 0.0606 | 0.0919 | 0.0639 | 1.59 | 1.46 | 1.76
C[C@@H]1ON(c2cccc(C(=O)OC(C)(C)C)c2)[C@H](c2ccc(Br)cc2)[C@H]1C(=O)N1C(=O)OC[C@H]1Cc1ccccc1 | 1.16 | -1 | 0.552 | 0.702 | -0.367 | 0.667 | 0.0756 | 1.09 | 2.7 | 0.518
CCOC(=O)[C@H]1C/C=C/C[C@H](C(=O)OCC)C(=O)O[C@H]2[C@@H](OC)O[C@H](CO)[C@@H](OC(=O)Nc3cccc(F)c3)[C@@H]2OC1=O | 1.14 | -3.56 | -0.169 | -0.192 | -0.273 | -0.0243 | 0.0818 | 1.93 | 0.556 | 0.729
CC(C)N1C(=O)[C@@]2(Cc3ccccc31)c1ccccc1C(=O)N(C1CCCCC1)[C@H]2c1ccc(CO)cc1 | 0.683 | -1.26 | 0.0232 | -0.435 | -0.56 | -0.063 | -0.195 | -0.399 | 0.103 | 0.284
O=C1[C@H]2C=C(Br)[C@H](C[C@@H]2c2ccccc2)[C@@]12CO2 | 0.235 | -3.33 | 1.02 | -0.428 | -0.441 | -0.152 | -0.414 | -0.461 | 0.0974 | 0.0148
O=C1OCCC=C[C@H]2OC34C=CCN(CCN5CCOCC5)C(=O)[C@H]3N(CCCCCCO)C(=O)[C@@H]4C12 (stereo not given in full) | -0.149 | -0.135 | -0.0529 | -0.304 | -1.07 | -0.178 | -0.289 | -0.484 | 0.551 | -0.288
[N-]=[N+]=NCc1ccccc1C[C@]1(C(=O)NCC(O)CO)N=C(c2ccc(OCCCO)cc2)O[C@H]1c1ccccc1 (stereo not given in full) | 0.722 | -1.82 | -1.84 | 1.51 | 1.24 | -0.0405 | -0.0211 | 1.06 | 0.846 | 0.19
O=C1C2C=CC(C(O)C3CCCCC3)N(Nc3ccc([N+](=O)[O-])cc3)C2C(=O)N1c1ccccc1 (stereo not given) | 1.37 | -0.057 | -1.4 | 1.16 | 0.164 | -0.0944 | -0.0035 | 0.283 | 0.721 | 1.96
CCN(CC)c1ccc(N2CC=CC34O[C@@H]5/C=C\CCCOC(=O)C5[C@H]3C(=O)N(CCO)[C@@H]4C2=O)cc1 (stereo not given in full) | -0.0422 | -0.684 | -0.85 | -0.557 | 0.172 | -0.113 | -0.0769 | -0.406 | -0.233 | -0.259
CCCCC(=C=CC[C@@H](O)c1ccccc1OCCO)CCO | -0.0803 | -0.23 | -0.855 | 0.184 | 0.23 | -0.147 | -0.366 | -0.034 | 0.212 | -0.0423
COc1ccc([C@H]2C[C@H]3C(Br)=C[C@@H]2C(=O)[C@]32CO2)cc1 | -0.693 | -2.46 | 0.446 | -0.0833 | -0.798 | 0.0136 | -0.138 | -0.158 | 0.252 | 0.29
C=C(CCCC)/C(=C/C[C@@H](OC(C)=O)c1ccccc1OCCO)c1cnc2ccccc2c1 | 0.75 | -2.25 | 0.157 | -0.0416 | -0.418 | -0.124 | -0.0977 | 0.369 | 0.44 | 0.157
CC(C)OC(=O)C=C1C[C@@H](c2ccccc2C(F)(F)F)O[C@@H](c2ccccc2C(F)(F)F)O1 | 0.706 | -0.384 | 0.351 | -0.21 | -0.624 | -0.13 | -0.2 | 0.0234 | -0.281 | 0.497
[N-]=[N+]=NCc1ccccc1C[C@]1(C(=O)N2CCOCC2)N=C(c2ccc(OCCCO)cc2)O[C@H]1c1ccccc1N=[N+]=[N-] | 1.44 | -2.21 | 0.536 | 1.14 | 0.792 | 0.0873 | 0.385 | 0.49 | 1.73 | 1.14

Compound | composite z-score [1] | z-score [2] | composite z-score [3] | composite z-score [4] | composite z-score [5] | composite z-score [6] | composite z-score [7] | composite z-score [8] | composite z-score [9] | composite z-score [10]
O=C1NC(=O)C2C1C=CC(C(O)c1cccc3ccccc13)N2Nc1ccccn1 (stereo not given) | 0.355 | 0.496 | 0.326 | -0.168 | -0.477 | -0.034 | 0.401 | 0.116 | 0.594 | 0.307
C=C(C)C1C(=C)CN([C@H](CO)c2ccccc2)C1=O (stereo not given in full) | 0.317 | -0.25 | -0.065 | -0.911 | -0.968 | -0.0459 | -0.154 | -0.229 | -0.486 | -0.605
CC(C)(C)OC(=O)CC[C@]1(C(=O)O)N=C(c2ccc(OCCCO)cc2)O[C@H]1c1ccccc1N=[N+]=[N-] | 0.148 | 2.27 | 0.101 | 1.84 | 0.465 | 0.38 | 0.699 | 2.34 | 1.41 | 1.42
COC(=O)[C@@]1(Cc2ccc(OC)cc2)[C@H]2c3cc(C(=O)N4CCCC4)n(Cc4ccccc4)c3C[C@H]2CN1C(=O)c1ccccc1 | 1.16 | -1.76 | 0.117 | 2.3 | 0.817 | 1.29 | 2.49 | 2.87 | 0.0976 | 0.75
O=C1O[C@H](c2ccccc2)[C@H](c2ccccc2)N2[C@H]1[C@@H](C(=O)N1CCN(c3ncccn3)CC1)[C@]1(C(=O)Nc3ccc(C#CC4=CCCCC4)cc31)[C@H]2c1ccc(O)cc1 | 1.41 | -1.98 | 0.144 | 0.961 | 0.336 | -0.0721 | -0.221 | 0.113 | 0.792 | 1.44
C=CCC(OC(C)=O)[C@@H]1[C@@H](N(Cc2ccc(-c3ccccc3)cc2)C(=O)Cc2ccc(F)cc2)c2cc(OCCCO)ccc2N1C(=O)c1ccc(-c2ccccc2)cc1 (stereo not given in full) | -0.866 | -1.23 | -0.177 | -0.454 | 0.266 | -0.1 | 0.0048 | -0.143 | 0.205 | -0.257
O=C1O[C@H](c2ccccc2)[C@H](c2ccccc2)N2[C@H]1[C@@H](C(=O)O)[C@]1(C(=O)Nc3ccc(C#CCCO)cc31)[C@H]2c1ccc(O)cc1 | -0.038 | 0.101 | -0.603 | 0.415 | 0.869 | 0.0044 | -0.0324 | 1.08 | 0.846 | 0.0639
COCCOC(=O)N1C(=O)[C@@]2(c3cc(C#CC4(O)CCCCCC4)ccc31)[C@H](c1ccc(O)cc1)N1[C@H](c3ccccc3)[C@H](c3ccccc3)OC(=O)[C@H]1[C@@H]2C(=O)Nc1nc2ccccc2s1 | 1.36 | -0.768 | 0.463 | 2.01 | 0.516 | 0.0932 | -0.131 | 3.16 | 1.35 | 2.21
Cc1ccc(S[C@]2(C(=O)NCCN3CCOCC3)CC(=O)N(Cc3ccccc3)[C@@H]2c2ccc(CO)cc2I)cc1 | 0.0104 | -3.12 | -0.601 | -0.318 | -0.431 | -0.124 | -0.17 | 0.0323 | -0.914 | -1.07
COc1ccc([Si](C)(C)[C@H]2[C@H](CC(=O)N3Cc4ccccc4C[C@H]3CO)O[C@@]3(C(=O)N(Cc4ccc(N5CCC5=O)cc4)c4ccccc43)[C@@H]2C)cc1 | 1.37 | -3.99 | 1.22 | 1.02 | -0.89 | 0.0158 | -0.144 | 1.65 | 1.45 | 0.548
CN(C)C(=O)[C@]1(Cc2ccccc2N=[N+]=[N-])N=C(c2ccc(OCCCO)cc2)O[C@@H]1c1ccccc1 | 1.08 | -1.85 | 0.104 | 0.516 | 0.0377 | -0.329 | -0.116 | 0.973 | 0.897 | 1.3
CCOC(=O)C[C@H]1[C@H](OC(=O)Cc2ccc3c(c2)OCO3)[C@@H](NC(=O)c2ccc3ccccc3c2)c2cc(OCCCO)ccc2N1C(=O)c1ccccc1 | 0.967 | -1.57 | 0.348 | 0.119 | -0.447 | -0.147 | -0.2 | -0.417 | 0.656 | 0.943
C[C@@]1([C@@H](NC(=O)c2ccccc2)c2ccc(-c3ccccc3)cc2)C[C@H]1C1CCCCC1 | -0.752 | 0.602 | -0.535 | 1.32 | 1.19 | -0.006 | -0.353 | 0.18 | 0.294 | -0.272
CCN(CC)c1ccc(N2CC=CC34O[C@@H]5/C=C\CCC(C)OC(=O)C5[C@H]3C(=O)N(C(CO)C(C)C)[C@@H]4C2=O)cc1 (stereo not given in full) | -0.0747 | -0.668 | -0.896 | -0.55 | -0.866 | -0.062 | 0.214 | -0.287 | -0.251 | 0.174
C=C(/C(=C/C[C@@H](OC(C)=O)c1ccc(OCCO)cc1)c1cnc2ccccc2c1)C(C)C | 1.32 | -1.19 | 0.49 | -0.196 | -0.541 | -0.091 | 0.111 | 0.0541 | 0.113 | 0.249
C[N+](C)(C)CCCC[C@@H]1NC(=O)[C@@H]2C[C@H](C(=O)NCCCCCN)[C@H](c3cccc(OCCO)c3)N2C1=O | 1.32 | -0.0028 | -0.202 | 1.7 | 1.12 | -0.289 | -0.256 | 0.422 | 0.987 | 0.932
